# From ChEMBL document CHEMBL4513149, “CO-ADD screening of MMV (CH) - MMV compounds” (2021)
# Results with a measured potency or affinity are listed apart.
# System: Staphylococcus aureus
# Details: Concentration 20 uM; ASSAY_TEST Inhibition of Bacterial Growth; detection method Absorption (OD600); MEDIA CAMHB; plate type 384well; NBS; CORNING #3640; time 18 hr
row,Structure (SMILES),Inhibition
1,CCN(CC)CCCCCCNc1cc(OC)cc2c(C)ccnc12.Cc1ccc(S(=O)(=O)O)cc1,18.42%
2,CS(=O)(=O)c1ccccc1C(=O)N(Cc1ccccc1)c1ccccc1,14.37%
3,N#Cc1nc(-c2ccccc2F)oc1NCCc1ccccc1,7.55%
4,Cc1ccc(NC(=O)c2nc[nH]c2C(=O)Nc2nc3ccccc3[nH]2)c(C)c1,23.22%
5,CCN(CC)CCCN1CCN(C(=O)c2cccc(-c3noc(C(F)(F)F)n3)c2)CC1,-0.71%
6,CC1(COc2ccc(N3CCC(Oc4ccc(OC(F)(F)F)cc4)CC3)cc2)Cn2cc([N+](=O)[O-])nc2O1 (stereo not given),13.25%
7,N#Cc1ccc(-c2cnc(N)c(-c3ccc(C(N)=O)cc3)n2)cc1,16.7%
8,Clc1ccc(-n2cc(COc3ccnc4ccccc34)nn2)cc1,21.12%
9,O=C(NC1CC1)c1ccc(N2CCOc3ccc(Cl)cc32)s1,18.01%
10,NC(=O)c1cc(Br)ccc1OCCOc1ccccc1,12.29%
11,COc1cc2ncnc(NC3CCN(Cc4ccccc4)CC3)c2cc1OC,7.78%
12,Nc1ncc(-c2ccc(C(F)(F)F)nc2)cc1-c1ccc(C(F)(F)F)nc1,3.63%
13,CN1CCN(c2nccc3nc(-c4ccc(F)c(F)c4)[nH]c23)CC1,17.33%
14,COc1ccccc1C(C)NCC(=O)Nc1cc(C(F)(F)F)ccc1Cl (stereo not given),10.99%
15,Cc1ccc(C(=O)Nc2ccc(S(=O)(=O)O)c3cc(S(=O)(=O)O)cc(S(=O)(=O)O)c23)cc1NC(=O)c1cccc(NC(=O)Nc2cccc(C(=O)Nc3cc(C(=O)Nc4ccc(S(=O)(=O)O)c5cc(S(=O)(=O)O)cc(S(=O)(=O)O)c45)ccc3C)c2)c1 [SURAMIN],23.13%
